Bioassay records as filed in PubChem.
Rv3671c protease = Rv3671c (M. tuberculosis) protease inhibition; P9WHR9; inhibition, % at 5.96 µM; 0.048% of 320,000 active; AID 2606; in the data active = inhibition above about 38%;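 note: extracellular domain of Rv3671c used as enzyme; 0% = enzyme with DMSO and 100% = no enzyme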
FadD28 binding = blocks FadD28 binding to the bisubstrate probe; fluorescence polarization; inhibition, % at 12.5 µM; 0.22% of 360,000 active; in the data active = inhibition above about 8.5%, passing the limit was not always enough
MazEF act = activators of E. coli MazEF toxin-antitoxin RNase. P0AE70. activation, % at 20 µM. 0.32% of 350,000 active. FAM/BHQ RNA-DNA oligo cleavage fluorescence, 5 h; in the data active = activation above about 50%
Target sequence (P0AE70 whole entry, looked up): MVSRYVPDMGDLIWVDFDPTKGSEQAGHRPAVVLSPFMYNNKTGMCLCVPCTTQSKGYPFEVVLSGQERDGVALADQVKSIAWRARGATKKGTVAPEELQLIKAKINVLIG
Mtb UGM inh = Mtb UDP-galactopyranose mutase inhibition | inhibition, % at 10 µM | AID 504406 | P9WIQ1 | purified UGM, fluorescence polarization probe displacement | 0.06% of 320,000 active; in the data active = inhibition above about 10%, passing the limit was not always enough
Target sequence (P9WIQ1 whole entry, looked up): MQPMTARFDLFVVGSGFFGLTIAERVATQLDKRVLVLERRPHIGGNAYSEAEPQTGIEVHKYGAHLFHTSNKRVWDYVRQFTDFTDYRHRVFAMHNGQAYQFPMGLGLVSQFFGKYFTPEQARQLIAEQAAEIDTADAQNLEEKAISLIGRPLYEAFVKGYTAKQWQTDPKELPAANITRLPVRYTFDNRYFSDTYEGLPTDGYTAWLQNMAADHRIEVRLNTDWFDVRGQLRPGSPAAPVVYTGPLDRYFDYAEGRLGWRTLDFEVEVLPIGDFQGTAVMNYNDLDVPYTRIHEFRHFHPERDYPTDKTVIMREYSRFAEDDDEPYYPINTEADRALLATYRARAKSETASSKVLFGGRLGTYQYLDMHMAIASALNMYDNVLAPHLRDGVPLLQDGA
Mtb bLac sens = beta-lactam sensitization of Mtb H37Rv; M. tuberculosis H37Rv growth with meropenem, percent inhibition; inhibition, % at 25 µM; 0.27% of 330,000 active; call rule not given here;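 note: growth measured after seven days incubation then overnight dye step; 0% = bacteria only wells and 100% = bacteria with antibiotic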
Vc quorum ag = quorum light induction in luxS cqsA deficient V. cholerae; V. cholerae BH1578 lux reporter, luminescence, 6 h; AID 588436; 0.16% of 350,000 active; activation, % at 18.7 µM; in the data active = activation mostly above about 9.7%, no sharp cut-off
Starred values were filed as active, the others as inactive. Hits are enriched below; roughly 0.74% of the tested compounds scored in any of these assays.

How did CN(C)CCNC(=O)c1sc2nc(-c3ccccc3)cc(C(F)(F)F)c2c1N do in these assays?
Rv3671c protease: 3; FadD28 binding: 0; MazEF act: 31; Mtb UGM inh: -1; Mtb bLac sens: 45; Vc quorum ag: 0

What do the screens show for `COc1ccc(NS(=O)(=O)c2ccc3c(c2)[C@H]2C=CC[C@H]2[C@@H](c2ccc(C(=O)O)cc2)N3)cc1`?
Rv3671c protease: 25; FadD28 binding: 32*; MazEF act: -18; Mtb UGM inh: 1; Mtb bLac sens: -2; Vc quorum ag: inactive

How did CC(C)(C)OC(=O)N1CC=C2C(C#N)=C(N)C(C#N)(C#N)[C@H](c3cccnc3)[C@H]2C1 do in these assays?
Rv3671c protease: 0; FadD28 binding: -2; MazEF act: 125*; Mtb UGM inh: -1; Mtb bLac sens: 8; Vc quorum ag: 0

What do the screens show for `CC1C=CCC2C(=O)N(c3cccc(C(=O)Nc4ccc(Br)cc4)c3)C(=O)C12` (stereo not given)?
Rv3671c protease: -28; MazEF act: 5; Mtb UGM inh: 7; Mtb bLac sens: 8; Vc quorum ag: 0

How did COC(=O)c1ccccc1NC(=O)Cn1cnc2c(cnn2-c2ccc(C)c(C)c2)c1=O do in these assays?
Rv3671c protease: 6; MazEF act: 17; Mtb UGM inh: 2; Mtb bLac sens: 8

What do the screens show for `Cc1cccc(OCCn2cc(/C=N/NC(=O)c3ccncc3)c3ccccc32)c1`?
Rv3671c protease: 10; FadD28 binding: -2; MazEF act: -15; Mtb UGM inh: 2; Mtb bLac sens: 99; Vc quorum ag: 0

Results for CCOc1ccc(N2C(=O)S/C(=C\c3cccn3C)C2=O)cc1 ?
Rv3671c protease: -4; FadD28 binding: 0; MazEF act: 28; Mtb UGM inh: 0; Mtb bLac sens: 4; Vc quorum ag: 0

Results for N#Cc1ccc(OCC(=O)N2CCCC2=O)cc1 ?
Rv3671c protease: 7; FadD28 binding: -4; MazEF act: 1; Mtb UGM inh: 3; Mtb bLac sens: 0; Vc quorum ag: -6

What do the screens show for `CC(=O)NS(=O)(=O)c1ccc(N=c2ssc3c2-c2ccc(C)cc2NC3(C)C)cc1`?
Rv3671c protease: 0; FadD28 binding: 14*; MazEF act: -4; Mtb UGM inh: -2; Mtb bLac sens: 31; Vc quorum ag: 0

What do the screens show for `O=C(O)c1ccccc1-c1ccc(/C=c2\sc3nc4cc(Br)cnc4n3c2=O)o1`?
Rv3671c protease: 6; FadD28 binding: 24*; MazEF act: -442; Mtb UGM inh: -2; Mtb bLac sens: 3; Vc quorum ag: inactive

Results for Cc1ccc(CNC(=O)c2ccc3c(=O)[nH]c4c(C(=O)NCC5CCCO5)sc(=S)n4c3c2)cc1 (stereo not given) ?
Rv3671c protease: 18; FadD28 binding: 60*; MazEF act: 0; Mtb UGM inh: 0; Mtb bLac sens: 41; Vc quorum ag: 0

What do the screens show for `COCCCN(C(=O)CSc1nc2ccccc2c(=O)n1C)c1c(N)n(Cc2ccccc2)c(=O)[nH]c1=O`?
FadD28 binding: -1; MazEF act: -1; Vc quorum ag: inactive

Results for CC(=O)c1sc2nc(-c3cccs3)cc(C(F)(F)F)c2c1N ?
Rv3671c protease: 6; FadD28 binding: -3; MazEF act: 242*; Mtb UGM inh: -1; Mtb bLac sens: 12

Results for C=C(C)CSc1nc(N)cc(=O)[nH]1 ?
Rv3671c protease: 3; FadD28 binding: -1; MazEF act: -6; Mtb UGM inh: 1; Mtb bLac sens: -11; Vc quorum ag: 17*

How did O=C1C(=O)c2c(ccc3ccccc23)-c2ccccc21 do in these assays?
FadD28 binding: -2; MazEF act: 15

How did Cc1cccc(N2C(N)=C(C#N)C(C#N)(C#N)C2c2ccccc2)c1 (stereo not given) do in these assays?
Rv3671c protease: 8; FadD28 binding: 2; MazEF act: -2; Mtb UGM inh: 2; Mtb bLac sens: 35; Vc quorum ag: 0

How did O=C(CSc1nnc(CNC(=O)c2cccs2)o1)NC1CCCCC1 do in these assays?
Rv3671c protease: -4; FadD28 binding: 0; MazEF act: -1; Mtb UGM inh: 2; Mtb bLac sens: -9; Vc quorum ag: 15*

Results for CN(CC(=O)Nc1ccc(F)cc1)C(=O)C1CCN(C(=O)Nc2ccccc2)CC1 ?
Rv3671c protease: 2; MazEF act: 0; Mtb UGM inh: 1; Mtb bLac sens: -3; Vc quorum ag: inactive

How did Cn1cccc1CN1CCC[C@]2(N[C@H](c3ccc(C(F)(F)F)cc3)[C@@H]3C(=O)N(Cc4ccccc4)C(=O)[C@@H]32)C1=O do in these assays?
FadD28 binding: -4; MazEF act: -21; Vc quorum ag: inactive

Results for CCOC(=O)N1CCN(S(=O)(=O)c2ccc(C(=O)NNc3nc4ccc(Cl)cc4s3)cc2)CC1 ?
Rv3671c protease: -4; FadD28 binding: 12*; MazEF act: 5; Mtb UGM inh: 0; Mtb bLac sens: 4; Vc quorum ag: -2

What do the screens show for `O=C(O)CN1C(=O)/C(=C/c2ccc(SCc3ccccc3)o2)SC1=S`?
FadD28 binding: 5; MazEF act: 123*; Vc quorum ag: 0

How did COc1cc(O)oc1C=Nc1ccc(Cl)cc1 do in these assays?
Rv3671c protease: -18; FadD28 binding: 0; MazEF act: 9; Mtb UGM inh: -2; Mtb bLac sens: -5; Vc quorum ag: 26*

What do the screens show for `N#Cc1c(-c2ccccc2)c(-c2ccccc2)nn(CC(=O)NNC(=O)Nc2ccc(Cl)c(Cl)c2)c1=O`?
Rv3671c protease: -256; FadD28 binding: 17*; MazEF act: 9; Mtb UGM inh: 4; Mtb bLac sens: 100; Vc quorum ag: inactive

Results for COc1ccc(-c2cc(=O)c3ccc(O)cc3o2)cc1OC ?
FadD28 binding: -1; Vc quorum ag: 0

Results for O=C(Nc1ccc(O)cc1C(=O)O)c1ccc2c(c1)C(=O)N(Cc1ccco1)C2=O ?
Rv3671c protease: -24; FadD28 binding: 3; MazEF act: -3; Mtb UGM inh: 4; Mtb bLac sens: 1; Vc quorum ag: -6

Results for COc1ccc(NC(=O)Nc2cccc([N+](=O)[O-])c2)cc1Cl ?
Rv3671c protease: -15; FadD28 binding: 16*; MazEF act: 106*; Mtb UGM inh: -3; Mtb bLac sens: -2; Vc quorum ag: 0

Results for CCC1(CC)Cc2ccccc2-c2nc(-c3ccccc3)oc(=O)c21 ?
Rv3671c protease: -7; FadD28 binding: 0; MazEF act: -6; Mtb UGM inh: -2; Mtb bLac sens: -1; Vc quorum ag: 32*

Results for CC1(C)CC(=O)C2=C(C1)OC(N)=C(C#N)C21CCN(Cc2ccccc2)CC1 ?
Rv3671c protease: -7; FadD28 binding: 0; MazEF act: 50*; Mtb UGM inh: -4; Mtb bLac sens: -3; Vc quorum ag: 0

Results for O=C(Nc1ccccc1OC(F)F)c1ccc(Br)o1 ?
Rv3671c protease: 3; FadD28 binding: -3; MazEF act: 7; Mtb UGM inh: 1; Mtb bLac sens: 8; Vc quorum ag: 32*
